# The entries come from a sample that favours the strongest signals as a whole.
# Key:
# Experiment in all cases: glycan array binding signal (z-score within array); higher = stronger binding
# Conditions in all cases: glycan notation: IUPAC condensed, linker removed
# [1] = target: GalNAc(b1-4)GlcNAc(b1-2)Man(a1-3)[GalNAc(b1-4)GlcNAc(b1-2)Man(a1-6)]Man(b1-4)GlcNAc(b1-4)GlcNAc
# Procedure, shortened: (§1)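 The binding signal is a Z-score computed within each array. Data were drawn from 3228 arrays in the Consortium for Functional Glycomics database, restricted to those with a known protein sequence. Scores were averaged over arrays of the same protein sequence at different concentrations or buffers, and over linkers, and negative values can be taken as non-binding.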
# GalNAc(b1-6)GalNAc = target: GalNAc(b1-6)GalNAc
# Procedure, shortened: as §1
# GalNAc3S(b1-4)GlcNAc3S = target: GalNAc3S(b1-4)GlcNAc3S
# Procedure, shortened: as §1
# GlcA(b1-6)Gal = target: GlcA(b1-6)Gal
# Procedure, shortened: as §1
# [2] = target: GlcA3S(b1-3)Gal(b1-4)GlcNAc(b1-2)Man
# Procedure, shortened: as §1
# [3] = target: GlcNAc(a1-4)Gal(b1-4)GlcNAc
# Procedure, shortened: as §1
# [4] = target: GlcNAc(b1-3)Gal(b1-3)GalNAc
# Procedure, shortened: as §1
# [5] = target: GlcNAc(b1-3)Gal(b1-4)GlcNAc(b1-2)Man(a1-3)[GlcNAc(b1-3)Gal(b1-4)GlcNAc(b1-2)Man(a1-6)]Man(b1-4)GlcNAc(b1-4)[Fuc(a1-6)]GlcNAc
# Procedure, shortened: as §1
# [6] = target: GlcNAc(b1-3)Gal(b1-4)GlcNAc(b1-3)Gal(b1-4)GlcNAc(b1-2)[GlcNAc(b1-3)Gal(b1-4)GlcNAc(b1-3)Gal(b1-4)GlcNAc(b1-6)]Man(a1-6)[GlcNAc(b1-3)Gal(b1-4)GlcNAc(b1-3)Gal(b1-4)GlcNAc(b1-2)Man(a1-3)]Man(b1-4)GlcNAc(b1-4)[Fuc(a1-6)]GlcNAc
# Procedure, shortened: as §1
# [7] = target: GlcNAc(b1-3)Gal(b1-4)GlcNAc(b1-3)Gal(b1-4)GlcNAc(b1-3)Gal(b1-4)GlcNAc(b1-2)Man(a1-3)[GlcNAc(b1-3)Gal(b1-4)GlcNAc(b1-3)Gal(b1-4)GlcNAc(b1-3)Gal(b1-4)GlcNAc(b1-2)Man(a1-6)]Man(b1-4)GlcNAc(b1-4)[Fuc(a1-6)]GlcNAc
# Procedure, shortened: as §1
# [8] = target: GlcNAc(b1-3)[GlcNAc(b1-4)][GlcNAc(b1-6)]GlcNAc
# Procedure, shortened: as §1
# [9] = target: GlcNAc(b1-3)[GlcNAc(b1-6)]GalNAc
# Procedure, shortened: as §1
# Kdn(a2-6)Gal(b1-4)GlcNAc = target: Kdn(a2-6)Gal(b1-4)GlcNAc
# Procedure, shortened: as §1
# Man(a1-3)[Man(a1-6)]Man = target: Man(a1-3)[Man(a1-6)]Man
# Procedure, shortened: as §1
# [10] = target: Neu5Ac(a2-3)Gal(b1-3)GalNAc6S
# Procedure, shortened: as §1
# [11] = target: Neu5Ac(a2-3)Gal(b1-4)GlcNAc(b1-3)Gal(b1-4)GlcNAc(b1-3)Gal(b1-4)GlcNAc(b1-2)Man(a1-3)[Neu5Ac(a2-3)Gal(b1-4)GlcNAc(b1-3)Gal(b1-4)GlcNAc(b1-3)Gal(b1-4)GlcNAc(b1-2)Man(a1-6)]GalNAc
# Procedure, shortened: as §1
# [12] = target: Neu5Ac(a2-3)Gal(b1-4)GlcNAc(b1-6)[Neu5Ac(a2-3)Gal(b1-3)]GalNAc
# Procedure, shortened: as §1
# [13] = target: Neu5Ac(a2-3)Gal(b1-4)[Fuc(a1-3)]GlcNAc(b1-6)[Gal(b1-3)]GalNAc
# Procedure, shortened: as §1
# [14] = target: Neu5Ac(a2-3)[GalNAc(b1-4)]Gal(b1-4)Glc
# Procedure, shortened: as §1
# [15] = target: Neu5Ac(a2-6)Gal(b1-4)GlcNAc(b1-2)Man(a1-6)[GlcNAc(b1-2)Man(a1-3)]Man(b1-4)GlcNAc(b1-4)GlcNAc
# Procedure, shortened: as §1
# [16] = target: Neu5Ac(a2-6)Gal(b1-4)GlcNAc(b1-3)Gal(b1-4)GlcNAc(b1-3)Gal(b1-4)GlcNAc(b1-2)Man(a1-3)[Neu5Ac(a2-6)Gal(b1-4)GlcNAc(b1-3)Gal(b1-4)GlcNAc(b1-3)Gal(b1-4)GlcNAc(b1-2)Man(a1-6)]GalNAc
# Procedure, shortened: as §1
# [17] = target: Neu5Ac(a2-6)Gal(b1-4)GlcNAc(b1-3)Gal(b1-4)GlcNAc(b1-3)GalNAc
# Procedure, shortened: as §1
# Neu5Ac(a2-6)GalNAc = target: Neu5Ac(a2-6)GalNAc
# Procedure, shortened: as §1
# [18] = target: Neu5Ac(a2-6)GalNAc(b1-4)GlcNAc6S
# Procedure, shortened: as §1
# [19] = target: Neu5Ac(a2-8)Neu5Ac(a2-8)Neu5Ac
# Procedure, shortened: as §1
# [20] = target: Neu5Gc(a2-3)Gal(b1-3)GlcNAc
# Procedure, shortened: as §1
# [21] = target: Neu5Gc(a2-3)Gal(b1-4)GlcNAc(b1-3)Gal(b1-4)GlcNAc(b1-2)Man(a1-3)[Neu5Gc(a2-3)Gal(b1-4)GlcNAc(b1-3)Gal(b1-4)GlcNAc(b1-2)Man(a1-6)]Man(b1-4)GlcNAc(b1-4)GlcNAc
# Procedure, shortened: as §1
binder,measurement,setting,value
"AFL5 (Aspergillus fumigatus), Q4WB00 (protein) MDNFMEMTKKLGHQPELLRLRALDATYDDALEGKLVVAPLDMSEPGKKILDSGTADGTWLRNVRSKQSVPHDYYGSDVEGELFPKDPDGITYFAHSFKDPWPQQYLGFFDLVHIRGSLAGSAPEGPAPVIQNLTTLLKPGGWVQLMEMNAFSPPPNGPAMTDFAKMASEMFTGIGVGDFANNNKSMLEDAGLKNVQEKRVIVNLGKKAKPELHDQSIHGVTGPIVPLTSVARTVKSSFTGEQLDALPARVKEELETEGGQVEMIIAFGQKA",glycan array binding signal (z-score),[1],0.619
same,glycan array binding signal (z-score),GalNAc(b1-6)GalNAc,-0.013
same,glycan array binding signal (z-score),GalNAc3S(b1-4)GlcNAc3S,-0.187
same,glycan array binding signal (z-score),GlcA(b1-6)Gal,-0.217
same,glycan array binding signal (z-score),[2],0.082
same,glycan array binding signal (z-score),[3],-0.335
same,glycan array binding signal (z-score),[4],0.205
same,glycan array binding signal (z-score),[5],0.456
same,glycan array binding signal (z-score),[6],1.94
same,glycan array binding signal (z-score),[7],1.47
same,glycan array binding signal (z-score),[8],-0.493
same,glycan array binding signal (z-score),[9],-0.216
same,glycan array binding signal (z-score),Kdn(a2-6)Gal(b1-4)GlcNAc,0.092
same,glycan array binding signal (z-score),Man(a1-3)[Man(a1-6)]Man,0.203
same,glycan array binding signal (z-score),[10],-0.456
same,glycan array binding signal (z-score),[11],2.14
same,glycan array binding signal (z-score),[12],-0.74
same,glycan array binding signal (z-score),[13],0.716
same,glycan array binding signal (z-score),[14],-0.53
same,glycan array binding signal (z-score),[15],-0.146
same,glycan array binding signal (z-score),[16],2.17
same,glycan array binding signal (z-score),[17],-0.298
same,glycan array binding signal (z-score),Neu5Ac(a2-6)GalNAc,-0.731
same,glycan array binding signal (z-score),[18],0.024
same,glycan array binding signal (z-score),[19],0.079
same,glycan array binding signal (z-score),[20],-0.526
same,glycan array binding signal (z-score),[21],0.635

# From the supplement of paper PMC8728848
